# Screens (PubChem BioAssay)
# USP7 inh: inhibitors of human USP7 deubiquitinase; purified USP7, Ub-rhodamine cleavage fluorescence; inhibition, % at 20 µM; 0.3% of 47,000 active; AID 1645854, 2021
# UCHL1 block: inhibitors of human UCHL1 deubiquitinase; Ubiquitin carboxyl-terminal hydrolase isozyme L1 (Homo sapiens), P09936; purified UCHL1, Ub-rhodamine cleavage fluorescence; inhibition, % at 20 µM; 0.2% of 47,000 active; AID 1645859, 2021
# USP8 block: inhibitors of human USP8 deubiquitinase. Ubiquitin carboxyl-terminal hydrolase 8 (Homo sapiens), P40818. purified USP8, Ub-rhodamine cleavage fluorescence, 30 min. inhibition, % at 20 µM. 4.2% of 47,000 active
# USP17 inh: inhibitors of human USP17 deubiquitinase; Ubiquitin carboxyl-terminal hydrolase 17-like protein 5 (Homo sapiens), A8MUK1; purified USP17, Ub-rhodamine cleavage fluorescence, 3 h; inhibition, % at 50 µM; 6.5% of 47,000 active; AID 1645855, 2021
# Target sequence (A8MUK1 whole entry, looked up): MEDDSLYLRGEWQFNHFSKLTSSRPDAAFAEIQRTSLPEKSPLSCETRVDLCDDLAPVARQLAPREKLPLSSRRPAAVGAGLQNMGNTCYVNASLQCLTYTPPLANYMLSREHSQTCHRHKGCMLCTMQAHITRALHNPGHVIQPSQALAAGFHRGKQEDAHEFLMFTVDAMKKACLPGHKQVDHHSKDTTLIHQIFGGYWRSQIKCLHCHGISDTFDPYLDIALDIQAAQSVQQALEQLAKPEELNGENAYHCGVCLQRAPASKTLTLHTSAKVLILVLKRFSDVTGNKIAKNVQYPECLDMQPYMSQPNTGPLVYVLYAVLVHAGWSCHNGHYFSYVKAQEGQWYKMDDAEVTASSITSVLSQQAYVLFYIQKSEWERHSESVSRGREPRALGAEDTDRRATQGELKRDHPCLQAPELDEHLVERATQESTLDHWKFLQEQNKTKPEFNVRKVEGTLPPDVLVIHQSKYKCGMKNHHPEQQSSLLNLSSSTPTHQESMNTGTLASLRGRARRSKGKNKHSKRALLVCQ
# USP30 inh: inhibitors of human USP30 deubiquitinase; Ubiquitin carboxyl-terminal hydrolase 30 (Homo sapiens), Q70CQ3; purified USP30, Ub-rhodamine cleavage fluorescence; inhibition, % at 25 µM; 5.3% of 47,000 active; AID 1645860, 2021
# USP10 inh: inhibitors of human USP10 deubiquitinase | purified USP10, Ub-rhodamine fluorescence, 60 min | inhibition, % at 20 µM | 1.1% of 47,000 active | AID 1645856, 2021
# * hit, by the source's call; . = not tested or not shown. Only some compounds are listed: those with a hit (about 12% of all), similar ones and a draw of the others. Cut-off read from the data, not from the text of the source: active = inhibition above about 30%; inactive = the rest.
SMILES,USP7 inh,UCHL1 block,USP8 block,USP17 inh,USP30 inh,USP10 inh
Nc1c(-c2ccsc2)cnn1-c1ccccc1,-6,0,57*,2,-6,6
c1ccc(CNc2nn3c(-c4ccncc4)cnc3s2)cc1,6,2,-3,51*,21,4
O=C(NCCc1ccc(Cl)cc1)c1ccc(CNS(=O)(=O)c2ccccc2)cc1,14,5,11,1,84*,16
Cc1ccc(C)c(NC(=O)CCc2c(C)nn(-c3cc(N4CCCC4)ncn3)c2C)c1,5,1,19,22,28,-5
CCC(=O)NNC(=O)c1c(O)c2ccccc2n(CC)c1=O,-3,-2,51*,9,7,2
COc1cc2cc(C(=O)NCC(=O)Nc3nc4ccccc4s3)n(C)c2cc1OC,8,5,3,33*,19,-6
CCc1cccc(-n2nc(C)c3c2NC(=O)CC3C(=O)c2ccc(C)s2)c1 (centres undefined),-2,1,0,17,0,1
COc1ccc(OCC(=O)Nc2ccc3c(c2)NC(=O)C(C)O3)cc1 (centres undefined),2,1,-12,.,-12,0
Nc1ncnc(Nc2ccc3c(c2)OCO3)n1,-3,2,7,26,-5,1
COc1ccc(S(=O)(=O)N2CCC(Cc3ccccc3)CC2)cc1NC(C)=O,1,0,-6,21,35*,1
CCOC(=O)c1cc2c(ccn2-c2ccc(F)cc2)n1CC(=O)N1CCN(C(=O)c2ccco2)CC1,4,2,16,36*,45*,4
Cc1cc(NC(=O)c2cc(-c3ccccn3)n[nH]2)ccc1Br,8,0,8,-13,-13,18
O=C(Nc1ccc(F)cc1)c1cn(-c2ccc(S(=O)(=O)N3CCCC3)cn2)cn1,9,6,22,11,14,0
COCCn1c(C)c(C)c(S(=O)(=O)c2ccccc2)c1NC(=O)c1cccc(F)c1,-13,-7,-20,.,-11,-2
COc1ccccc1CN(C(=O)c1ccco1)C(C(=O)NC1CCCC1)c1ccc(C(C)C)cc1 (centres undefined),7,5,2,2,35*,15
CC(NC(=O)c1ccccc1)c1nc2ccccc2n1CC(=O)Nc1ccc(C#N)cc1 (centres undefined),18,3,78*,7,-1,41*
COC(=O)c1ccc(NC(=O)CC(NC(=O)C(F)(F)F)c2cccs2)cc1 (centres undefined),0,0,-8,-8,-100,4
CCS(=O)(=O)N1Cc2ccccc2CC1C(=O)Nc1nc2ccccc2s1 (centres undefined),20,10,32*,26,-34,14
COc1ccc(NC(=O)C2CCCN(S(=O)(=O)N3CCC(C)CC3)C2)c(OC)c1 (centres undefined),-5,-3,44*,3,-12,-3
O=C(O)C1C2C=CC(O2)C1C(=O)N1CCC(Cc2ccccc2)CC1 (centres undefined),1,0,17,-6,11,-1
Cn1cc(-c2nc(C(=O)Nc3ccc(C#N)cc3)cs2)c2cccnc21,10,2,85*,-25,-200,14
O=C(Nc1ccccc1)c1ccnc(Nc2ccc(F)cc2)c1,-6,0,40*,30*,7,1
COc1ccc(Cn2nc(-c3ccccc3)cc2-c2ccccc2O)cc1,3,10,14,12,43*,19
COc1ccc(-c2ccc(C#N)c(SCc3cc4c(cc3Cl)OCO4)n2)cc1,3,-2,2,43*,-179,-7
COc1ccc(-c2ocnc2C(=O)Nc2cc(F)ccc2F)cc1,0,1,10,5,-1,2
SMILES,USP7 inh,UCHL1 block,USP8 block,USP17 inh,USP30 inh,USP10 inh
CN(C)c1ccc(C2CC(c3ccc(Br)cc3)=NN2C(=O)CCC(=O)O)cc1 (centres undefined),-1,-1,23,32*,26,7
NC(=O)C1CCN(c2ncnc3c2CCC3)CC1,0,-3,4,8,1,0
Cn1ccc(-c2nc3ccccc3[nH]2)n1,-1,0,30*,11,13,3
Cc1cc(OCC(=O)Nc2ccccc2)nc(N2CCCC(C)C2)n1 (centres undefined),-22,4,13,31*,14,4
O=C(c1ccc(N2CCc3ccccc32)nn1)N1CCc2ccccc21,-2,-1,12,52*,1,6
O=C(Nc1cc(S(=O)(=O)N2CCCCC2)ccc1N1CCCCC1)C1COc2ccccc2O1 (centres undefined),-2,-3,-259,-47,-117,-12
Cc1cccc(OCC(=O)Nc2ccc3c(c2)NC(=O)C(C)O3)c1 (centres undefined),9,7,35*,18,18,16
COc1ccc(C2C(C(N)=O)=C(C)Nc3nc(SCc4ccccc4)nn32)cc1 (centres undefined),6,1,9,-7,-42,2
CC(=O)N[C@@H]1C[C@H](c2ccccc2F)O[C@@H]2CCCC[C@@H]12,-5,3,23,15,20,4
CS(=O)(=O)c1ccccc1-c1nnc(NC(=O)C(c2ccccc2)c2ccccc2)o1,1,0,-282,-38,14,5
COc1ccc(S(=O)(=O)N2CCC(c3ncc(C)[nH]3)C2)cc1 (centres undefined),5,-2,-31,12,31*,6
Cc1ccc(-c2cc(C(=O)Nc3ccc4c(c3)OCCO4)c3ccccc3n2)o1,-16,8,28,39*,-41,0
COc1ccc(Cn2ccc3nc(N4CCOCC4)c(C#N)cc3c2=O)cc1,2,0,0,68*,54*,-1
COc1cccc(N2CCN(c3ccc4nnc(CCC(=O)NCCC5=CCCCC5)n4n3)CC2)c1,-1,7,69*,.,8,-7
CN(C)c1ccc(C2CC(c3c(O)n(C)c(=O)[nH]c3=O)=Nc3ccccc3S2)cc1 (centres undefined),6,-3,18,65*,24,-2
CCOC(=O)N1CCN(C(=O)Cc2c(C)c3ccc(O)cc3oc2=O)CC1,4,1,1,8,.,-1
CN(C(=O)Cn1cncc(-c2nc(-c3ccccc3)cs2)c1=O)c1ccccc1,0,3,-3,5,10,-1
O=C(COC(=O)c1cc2ccccc2oc1=O)Nc1ncccn1,-26,-24,-12,-68,-237,-8
COc1ccc2oc(C(=O)NC(C)c3ccccn3)c(C)c2c1 (centres undefined),0,-2,-1,.,-9,-2
O=C(CN1CCN(S(=O)(=O)c2ccc3c(c2)OCCCO3)CC1)N1CCCc2ccccc21,0,2,0,-2,12,-2
